Bioassay records deposited in PubChem BioAssay by several laboratories.
CYP2C19 act – human CYP2C19 activators, primary screen, biochemical, luminescence; Cytochrome P450 2C19 (Homo sapiens), P33261; recombinant CYP2C19, luciferin-H EGE luminescence; stronger effect = higher value; 0 = fully inhibited enzyme, 1 = untreated enzyme; activation factor at 5 µM; 96,000 tested, under 10 active;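 active means activation factor of at least 2 at 5 µM in the primary screen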;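 further: 0 = wells with 2.5 mM tranylcypromine and 1 = vehicle-only wells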
CYP2C19 inh – blockers of cytochrome P450 2C19 activity – biochemical, luminescence, ADME assay, primary screen. P33261. CYP2C19 Supersomes, luciferin-H EGE luminescence, 30 min. inhibition, % at 5 µM. 96,000 compounds, 21% hits. AID 778, 2007;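 active means CYP2C19 inhibition above a set limit at 5 µM in the primary screen, cut at about 50% in these data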;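 further: plate controls were negative control wells for no effect and 2.5 mM tranylcypromine positive control for full effect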
CYP2C9 activ – human CYP2C9 activators, primary screen, biochemical, luminescence | Cytochrome P450 2C9 (Homo sapiens), P11712 | recombinant CYP2C9, luciferin-H conversion; stronger effect = higher value; factor 1 = untreated enzyme, 0 = blocked | activation factor at 5 µM | 96,000 compounds, 1.4% hits;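 active means activation factor of 2 or more for CYP2C9 at a 5 µM dose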;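 further: 0 = sulfaphenazole-blocked wells and 1 = vehicle-only wells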
Target sequence (P11712 whole entry, looked up): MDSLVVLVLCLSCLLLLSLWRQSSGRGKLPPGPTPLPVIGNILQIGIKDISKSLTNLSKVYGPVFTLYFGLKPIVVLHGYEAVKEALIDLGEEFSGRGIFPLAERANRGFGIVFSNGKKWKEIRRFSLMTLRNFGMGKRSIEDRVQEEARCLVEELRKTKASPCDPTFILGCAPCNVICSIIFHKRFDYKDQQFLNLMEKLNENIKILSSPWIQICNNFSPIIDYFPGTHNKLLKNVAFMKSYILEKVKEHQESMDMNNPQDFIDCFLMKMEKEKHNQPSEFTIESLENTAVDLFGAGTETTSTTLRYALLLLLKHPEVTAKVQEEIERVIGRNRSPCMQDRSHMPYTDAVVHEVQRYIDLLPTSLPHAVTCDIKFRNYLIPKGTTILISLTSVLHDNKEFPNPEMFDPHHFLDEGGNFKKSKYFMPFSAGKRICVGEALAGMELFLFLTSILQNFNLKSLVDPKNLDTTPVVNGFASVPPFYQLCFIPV
CYP2C9 inh – blockers of cytochrome P450 2C9 activity – biochemical, luminescence, ADME assay, primary screen; P11712; AID 777, 2007; CYP2C9 Supersomes, luciferin-H conversion; inhibition, % at 5 µM; 96,000 compounds, 20% hits;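 active means blocking of liver enzyme CYP2C9 beyond about 50% at 5 µM, limit read from the data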
PostGolgi yeast – phenotypic screen on post-Golgi transport, primary screen | post-Golgi transport phenotypic cell assay | inhibition, % at 10 µM | 98,000 compounds, 0.9% hits | AID 739, 2007;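 further: yeast cells grown in 1536-well plates; yeast grown about 18 h at 30C before absorbance read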
PostGolgi ctrl – growth inhibition of yeast control strain, primary screen, counter-screen for post-Golgi transport modulator project | efflux-deficient yeast background strain, growth absorbance A615, 16 h | inhibition, % at 10 µM | 98,000 compounds, 5% hits | AID 738, 2007
* marks the source's active call; other numbers are inactive results; x = no result shown. Most compounds without a hit are left out; they make up all but 32% or so of the library. Unless noted, no stated cut-off is given here; in the data, active means inhibition above about 30%; inactive means the rest.

SMILES	CYP2C19 act	CYP2C19 inh	CYP2C9 activ	CYP2C9 inh	PostGolgi yeast	PostGolgi ctrl
Cc1ccc(C(C(=O)NC2CCCCC2)N(CCC(C)C)C(=O)CNC(=O)c2ccco2)o1 (stereo unspecified)	0.5	52.8*	0.7	33.7	0.2	0.7
COc1ccccc1NC(=O)COC(=O)c1ccc(S(=O)(=O)NCc2ccco2)cc1	0.9	6.7	0.2	82.4*	-5.3	14.0
CCCC(c1nnnn1Cc1ccco1)N1CCC(C(N)=O)CC1 (stereo unspecified)	0.9	5.0	1.1	-9.4	3.2	-1.8
CCn1c(SCC(=O)c2cc(OC)ccc2OC)nnc1C1CC1	0.1	93.9*	1	-2.7	x	x
CCN(CC)CCNc1ncnc2c1sc1nc(N3CCOCC3)c3c(c12)CC(C)(C)SC3	0.8	21.9	0.8	23.3	6.7	12.2
CCn1c(NC(=O)c2ccc(F)cc2)c2ccccc2nc1=O	0.3	72.2*	0.8	20.1	5.5	11.5
Cc1csc(N(C)C(=O)CSc2nnc(COc3cccc4ccccc34)o2)n1	0.8	20.3	1.3	-32.4	22.9	15.5
CC(C)(C)n1nnnc1C(c1cccs1)N(Cc1ccccc1)Cc1ccco1 (stereo unspecified)	0.7	31.0	0.5	52.8*	-0.2	24.9
O=C(Nc1c(Cl)cccc1Cl)c1cc(=O)n(Cc2ccccc2)c(=O)[nH]1	1.1	-5.0	1.1	-11.2	0.8	-2.6
CCOc1cc(CNC(=O)CN2C(=O)c3ccccc3S2(=O)=O)ccc1OC	0.9	5.7	0.8	18.7	13.1	8.4
CCOC(=O)C1=C(CN2CCOCC2)NC(=O)NC1c1cc(C)ccc1C (stereo unspecified)	0.8	22.9	0.7	25.5	-0.3	14.4
Cc1ccc(C(=O)CSc2nnc(-c3c[nH]c4ccccc34)o2)cc1	0.6	38.3	0.5	53.1*	-12.1	-3.0
CCC(=O)Nc1cccc(NC(=O)c2cc3ccccc3o2)c1	0.4	62.4*	1	2.9	-2.4	-3.9
O=C(NCC(=O)N(CCc1ccccc1)C(C(=O)NC1CCCCC1)c1ccncc1)c1ccco1 (stereo unspecified)	0.2	81.8*	0.1	91.8*	-5.7	-5.5
C=CCn1c(=O)/c(=C2/SC(C)=C(C)N2CC)s/c1=C1/C(=O)N(CC)C(=S)N1c1ccccc1	1.3	-27.5	1.3	-27.7	1.2	8.0
COc1ccc(NC(=O)CSc2nnc(-c3ccccc3)n2Cc2ccco2)c(OC)c1	0.1	91.2*	0.1	85.6*	11.6	10.2
CC1CCCCN1C(=O)c1cc(F)c(F)cc1Cl (stereo unspecified)	0.6	41.1	1	4.9	-0.3	9.2
OC(CNC1CCCCC1)CN1CCN(CC(O)CNC2CCCCC2)CC1 (stereo unspecified)	1	2.1	1	-4.4	x	x
CCOC(=O)C(NCc1ccccc1)(NC(=O)c1ccccc1)C(F)(F)F (stereo unspecified)	0.5	52.1*	0.6	36.7	-5.9	7.0
CCCCC(=O)NCCc1ccc(OC)cc1	0.4	57.4*	0.7	25.8	1.1	22.5
COC(=O)C(NC(=O)c1ccco1)(Nc1nc(C)cs1)C(F)(F)F (stereo unspecified)	0.7	32.8	0.7	31.3	-1.0	0.8
O=C(O)c1oc2ccccc2c1CN1CCN(c2ccccc2)CC1	1.1	-9.5	1.2	-19.0	9.9	6.6
Cc1ccc(C(=O)Nc2nc(=O)n(C(=O)c3ccccc3Cl)s2)cc1	0.3	65.7*	0.1	93.5*	-11.9	18.3
O=S(=O)(c1ccc(Cl)s1)N1CCc2ccccc2C1	0.3	66.8*	0.9	11.0	2.1	13.8
Cc1csc(SCCN2C(=O)c3ccccc3C2=O)n1	0.2	81.8*	0.3	71.3*	3.6	6.2
SMILES	CYP2C19 act	CYP2C19 inh	CYP2C9 activ	CYP2C9 inh	PostGolgi yeast	PostGolgi ctrl
Cc1cccc(C)c1OCCCCCNCCO	0.8	17.9	1	4.3	21.9	17.8
CC(=O)c1cccc(NC(=O)Nc2cnn(Cc3ccc(Cl)cc3Cl)c2)c1	1.1	-7.0	1	-2.6	6.0	3.0
O=c1c2ccccc2nc(-c2ccccc2)n1CCN1CCOCC1	0.7	25.8	0.9	12.5	-0.6	22.9
CCOc1cc(/C=N/NS(=O)(=O)c2ccccc2)ccc1OS(=O)(=O)c1ccc(C)cc1	0	99.2*	0	100.3*	10.2	1.2
Cc1sc(-c2ccncc2)nc1OC(=O)c1ccccc1	0	99.0*	0	95.9*	1.6	6.5
O=C(COc1ccc(Cl)cc1)NCc1nnc(SCC(=O)NC2CCCC2)o1	1.1	-12.6	1.7	-70.6	-0.6	1.7
CC1CCCC(C)N1C(=O)Cn1c(=O)sc2ccccc21 (stereo unspecified)	0.3	66.9*	1	4.3	-0.4	8.1
CNc1nc(SCC(=O)OC)nc(N2CCOCC2)n1	1.1	-10.1	1.1	-11.7	-1.7	13.0
CCCCOc1ccc(C(=O)Nc2ccncc2)cc1	0	98.7*	0	99.4*	3.3	12.0
O=C(CN(C(=O)Cn1nnc(-c2cccs2)n1)c1cnc2ccccc2c1)NCC1CCCO1 (stereo unspecified)	0.7	34.9	0.3	74.6*	-1.8	2.3
Cc1c(C(=O)NCc2ccc3c(c2)OCO3)oc2ccc(S(=O)(=O)N3CCCCC3)cc12	0.9	13.0	0.4	58.6*	-3.1	14.0
N#CC1=C(c2ccccc2)/C(=C/c2ccccc2)OC1=O	0.7	26.2	0.5	45.8	10.8	50.6*
CN1CCN(S(=O)(=O)c2ccc(NC(=O)c3ccc(Br)o3)cc2)CC1	1	3.2	0.9	8.1	-35.6	8.3
COc1ccccc1CNC(=O)CCn1c(=O)oc2ccccc21	0.3	71.9*	1.4	-43.3	-2.0	-1.6
Cc1[nH]c(=O)[nH]c(=O)c1S(=O)(=O)NCCOC12CC3CC(CC(C3)C1)C2	1	-1.9	1	2.6	1.8	-0.8
CC1CN=C(N(C(=O)Nc2ccccc2)c2ccc(F)cc2)S1 (stereo unspecified)	0.2	75.9*	0.2	76.1*	-2.9	1.7
COc1ccc(NC(=O)N2CCN(c3cccc(C(F)(F)F)c3)CC2)cc1OC	1	-4.4	1.4	-37.0	-5.2	-8.8
